Where “and” joins values, the source holds several entries; their conditions need not be identical. Equal values may be shown once. This is part of a sample that, as a whole, favours compounds with a hit. Of some 79,000 tested, about 15% had one in any assay. Where a structure was tested more than once in an assay, its records may differ in their call. Calls of active or inactive are those of the source. Cut-off read from the data, not from the text of the source: active = growth inhibition above about 70%; inactive = the rest.
Assays:
[1] = NCI Yeast Anticancer Drug Screen. Data for the rad50 strain (AID 155);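 note: 0% = growth of vehicle-only cultures of the same strain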; conditions: S. cerevisiae rad50 strain growth inhibition, stronger effect = higher value
In short: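 DNA repair mutant yeast, compound exposure, growth read-out; inhibition is taken relative to vehicle.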

[2] = NCI Yeast Anticancer Drug Screen. Data for the mec2-1 strain (AID 157); conditions: S. cerevisiae mec2-1 strain, stronger effect = higher value
In short: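 Cells of the genetically defined mec2-1 yeast strain are incubated with test compound. Inhibition of growth is calculated against vehicle-treated controls.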

[3] = NCI Yeast Anticancer Drug Screen. Data for the sgs1 mgt1 strain (AID 161);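 note: 0% = growth of cultures given vehicle only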; conditions: S. cerevisiae sgs1 mgt1 strain, stronger effect = higher value
In short: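 Test agents were incubated with a DNA-repair-mutant yeast strain. Growth was then read and compared against vehicle-treated controls.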

[4] = NCI Yeast Anticancer Drug Screen. Data for the cln2 rad14 strain (AID 165);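 note: 0% = growth equal to vehicle treated cultures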; conditions: S. cerevisiae cln2 rad14 strain, stronger effect = higher value
In short: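 The screen exposed genetically defined yeast (cln2 rad14) to test compounds and scored growth inhibition relative to vehicle-treated controls.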

[5] = NCI Yeast Anticancer Drug Screen. Data for the bub3 strain (AID 167); conditions: S. cerevisiae bub3 mutant strain, stronger effect = higher value
In short: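 In this screen, a yeast mutant lacking normal mitotic checkpoint function is challenged with compound. Relative growth versus vehicle gives the inhibition value.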

[6] = NCI Yeast Anticancer Drug Screen. Data for the mlh1 rad18 strain (AID 175); conditions: S. cerevisiae mlh1 rad18 strain growth inhibition, stronger effect = higher value
In short: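 Compound-treated yeast growth, normalised to vehicle controls. Strain bears defined DNA repair mutations.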

[7] = at 5.0 µM (retest, dose inferred, filed as 0.5)
[8] = at 50.0 µM (retest, dose inferred, filed as 5.0)

SMILES | growth inhibition [1, 7] | growth inhibition [1, 8] | growth inhibition ([1]; at 50.0 µM) | growth inhibition [2, 7] | growth inhibition [2, 8] | growth inhibition ([2]; at 50.0 µM) | growth inhibition [3, 7] | growth inhibition [3, 8] | growth inhibition ([3]; at 50.0 µM) | growth inhibition [4, 7] | growth inhibition [4, 8] | growth inhibition ([4]; at 50.0 µM) | growth inhibition [5, 7] | growth inhibition [5, 8] | growth inhibition ([5]; at 50.0 µM) | growth inhibition [6, 7] | growth inhibition [6, 8] | growth inhibition ([6]; at 50.0 µM)
CC(C)(C)OOC(=O)c1ccccc1 | 26% (inactive) | 99% (active) | 37.6% (inactive) | 11% (inactive) | 99% (active) | 18.4% (inactive) | 14% (inactive) | 93% (active) | 29% (inactive) | 14% (inactive) | 99% (active) | 0.5% (inactive) | 3% (inactive) | 99% (active) | 3.1% (inactive) | 26% (inactive) | 99% (active) | 75.3% (active)
Oc1cccc[c]1[Hg][Cl] | 99% (active) | 99% (active) | 99.5% (active) | 99% (active) | 100% (active) | 99.7% (active) | 99% (active) | 99% (active) | 99.5% (active) | 100% (active) | 99% (active) | 98.6% (active) | 99% (active) | 99% (active) | 99.5% (active) | 99% (active) | 99% (active) | 99.5% (active)
CC[n+]1c(/C=C/c2ccc(N(CCCl)CCCl)cc2)ccc2cc(I)ccc21 | 99% (active) | 99% (active) | 91% (active) | 99% (active) | 99% (active) | 90.8% (active) | 99% (active) | 99% (active) | 89.5% (active) | 99% (active) | 99% (active) | 88.9% (active) | 99% (active) | 99% (active) | 91.5% (active) | 99% (active) | 99% (active) | 88.7% (active)
Cc1cc(-c2ccccc2)cc(C)[n+]1[O-] | -1% (inactive) | 20% (inactive) | 20.7% (inactive) | -6% (inactive) | 13% (inactive) | 28.1% (inactive) | -6% (inactive) | 12% (inactive) | 54.6% (inactive) | -8% (inactive) | -13% (inactive) | -31.3% (inactive) | -2% (inactive) | 14% (inactive) | -12.7% (inactive) | -4% (inactive) | 30% (inactive) | 5.4% (inactive)
CC1=[N+](Cc2cc(C)cc(C)c2O)CCCC1 | -5% (inactive) | 4% (inactive) | -5.5% (inactive) | -8% (inactive) | -9% (inactive) | -7.45% (inactive) | -5% (inactive) | -57% (inactive) | 41.2% (inactive) | -2% (inactive) | -4% (inactive) | -3% (inactive) | -8% (inactive) | -1% (inactive) | 1.2% (inactive) | -13% (inactive) | -8% (inactive) | -24.7% (inactive)
Cc1cc(N(C)C)c2ccccc2[n+]1CCCCCCCCCC[n+]1c(C)cc(N(C)C)c2ccccc21 | 92% (active) | 98% (active) | 89.1% (active) | 98% (active) | 99% (active) | 91.8% (active) | 95% (active) | 99% (active) | 88.8% (active) | 87% (active) | 96% (active) | 91% (active) | 94% (active) | 98% (active) | 89.5% (active) | 97% (active) | 99% (active) | 91.8% (active)
CC12CCC(O)CC1CCC1C2CCC2(C)C(C(=O)CC(O)C(F)(F)F)CCC12 (stereo unspecified) | 4% (inactive) | 62% (inactive) | 84.5% (active) | 8% (inactive) | 43% (inactive) | 65.8% (inactive) | -9% (inactive) | 62% (inactive) | 67.5% (inactive) | -7% (inactive) | 66% (inactive) | 71.2% (active) | -15% (inactive) | 57% (inactive) | 84% (active) | 0% (inactive) | 63% (inactive) | 85.7% (active)
CCC1(O)C(=O)OCc2c1cc1n(c2=O)Cc2cc3cc([N+](=O)[O-])ccc3nc2-1 (stereo unspecified) | 76% (active) | 95% (active) | 77.9% (active) | 10% (inactive) | 46% (inactive) | 43.4% (inactive) | 21% (inactive) | 33% (inactive) | 24.9% (inactive) | 14% (inactive) | 8% (inactive) | -2.9% (inactive) | 13% (inactive) | 10% (inactive) | -21.3% (inactive) | 10% (inactive) | 32% (inactive) | 59.5% (inactive)
c1ccc2c3ccn4cc5c(cc4c-3nc2c1)CCCC5 | 10% (inactive) | 97% (active) | 86.9% (active) | 23% (inactive) | 98% (active) | 86.6% (active) | 22% (inactive) | 98% (active) | 86.2% (active) | 6% (inactive) | 96% (active) | 73.2% (active) | 1% (inactive) | 97% (active) | 87% (active) | 26% (inactive) | 98% (active) | 85.2% (active)
CCC[CH2][Sn]1([CH2]CCC)[O]Cc2nc(C)ccc2[O]1 | 27% (inactive) | 92% (active) | 77.5% (active) | 29% (inactive) | 96% (active) | 81.8% (active) | 40% (inactive) | 96% (active) | 80% (active) | 15% (inactive) | 93% (active) | 71.9% (active) | 33% (inactive) | 96% (active) | 83.7% (active) | 40% (inactive) | 96% (active) | 85.5% (active)
CCC(=O)C(CCN1CCC2(CCCc3ccccc32)CC1)(c1ccccc1)c1ccccc1 | -2% (inactive) | 89% (active) | 98.4% (active) | -5% (inactive) | 93% (active) | 94.2% (active) | 3% (inactive) | 93% (active) | 97.8% (active) | -11% (inactive) | 87% (active) | 87.2% (active) | -2% (inactive) | 91% (active) | 94.2% (active) | 3% (inactive) | 92% (active) | 97.3% (active)
CC(Cl)CN(C)C (stereo unspecified) | 24% (inactive) | 74% (active) | 75.3% (active) and 30.4% (inactive) | -5% (inactive) | 13% (inactive) | 1.1% (inactive) and -17.4% (inactive) | 25% (inactive) | 57% (inactive) | 54.5% (inactive) and 33.9% (inactive) | -1% (inactive) | 3% (inactive) | -55.5% (inactive) and 7.95% (inactive) | -8% (inactive) | -10% (inactive) | -20.4% (inactive) and -16.6% (inactive) | 11% (inactive) | 37% (inactive) | 57% (inactive) and 18.3% (inactive)
CN(C)CC(Cl)CCl (stereo unspecified) | 19% (inactive) | 86% (active) | 88.9% (active) | -1% (inactive) | 71% (active) | 80.2% (active) | 14% (inactive) | 75% (active) | 43.5% (inactive) | -4% (inactive) | 64% (inactive) | 55.9% (inactive) | -8% (inactive) | 8% (inactive) | 9.25% (inactive) | 15% (inactive) | 82% (active) | 49.5% (inactive)
[I][Hg][I].c1ccc(N=P(c2ccccc2)(c2ccccc2)c2ccccc2)cc1 | 99% (active) | 99% (active) | 99.3% (active) | 100% (active) | 100% (active) | 99.6% (active) | 100% (active) | 99% (active) | 99.6% (active) | 99% (active) | 99% (active) | 98.7% (active) | 99% (active) | 99% (active) | 99.3% (active) | 99% (active) | 99% (active) | 99.3% (active)
c1cc2c(cc1NC1=NCCO1)CCCC2 | 14% (inactive) | 8% (inactive) | -37% (inactive) | 6% (inactive) | 4% (inactive) | -30% (inactive) | -1% (inactive) | 34% (inactive) | -6.4% (inactive) | 28% (inactive) | 21% (inactive) | 15.8% (inactive) | -33% (inactive) | -8% (inactive) | -22.6% (inactive) | 15% (inactive) | 11% (inactive) | -41.1% (inactive)
[Br][Sn]([CH]1CCCCC1)([CH]1CCCCC1)[CH]1CCCCC1 | 98% (active) | 99% (active) | 98.6% (active) | 100% (active) | 100% (active) | 99.1% (active) | 99% (active) | 99% (active) | 98.5% (active) | 57% (inactive) | 98% (active) | 98.5% (active) | 23% (inactive) | 99% (active) | 98.5% (active) | 99% (active) | 99% (active) | 98.8% (active)
O=[N+]([O-])C(Br)CO (stereo unspecified) | 2% (inactive) | 91% (active) | 76% (active) | 2% (inactive) | 99% (active) | 89% (active) | 3% (inactive) | 94% (active) | 79% (active) | 9% (inactive) | 95% (active) | 84.8% (active) | 7% (inactive) | 99% (active) | 94% (active) | 4% (inactive) | 97% (active) | 88.1% (active)
